# Reference: the supplement of paper PMC8728848
# This is one part of a sample in which the strongest signals are shown more often than they occur.
# What was measured:
# Assay in all cases: glycan array binding signal (z-score within array); higher = stronger binding
# Settings in all cases: glycan notation: IUPAC condensed, linker removed
# Fuc(a1-2)Gal = biological target: Fuc(a1-2)Gal
# Procedure, shortened: (§1)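 Glycan array data were curated from 3228 arrays in the Consortium for Functional Glycomics database and kept only where the protein sequence was available. Glycan names were converted to IUPAC-condensed notation, and columns mapping to the same glycan were averaged. The binding signal is a within-array Z-score, averaged across arrays of the same protein sequence at different concentrations or buffers and across linkers. Negative Z-scores can be read as non-binding.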
# [1] = biological target: Fuc(a1-2)Gal(b1-3)GlcNAc(b1-2)Man(a1-3)[Fuc(a1-2)Gal(b1-3)GlcNAc(b1-2)Man(a1-6)]Man(b1-4)GlcNAc(b1-4)[Fuc(a1-6)]GlcNAc
# Procedure, shortened: as §1
# [2] = biological target: Fuc(a1-2)Gal(b1-3)GlcNAc(b1-3)[Neu5Ac(a2-6)Gal(b1-4)GlcNAc(b1-6)]Gal(b1-4)Glc
# Procedure, shortened: as §1
# [3] = biological target: Fuc(a1-2)Gal(b1-3)GlcNAc6S
# Procedure, shortened: as §1
# [4] = biological target: Fuc(a1-2)Gal(b1-3)[Fuc(a1-4)]GlcNAc
# Procedure, shortened: as §1
# [5] = biological target: Fuc(a1-2)Gal(b1-4)GlcNAc(b1-2)Man
# Procedure, shortened: as §1
# [6] = biological target: Fuc(a1-2)Gal(b1-4)GlcNAc(b1-3)Gal(b1-4)GlcNAc(b1-3)Gal(b1-4)GlcNAc
# Procedure, shortened: as §1
# [7] = biological target: Fuc(a1-2)Gal(b1-4)[Fuc(a1-3)]GlcNAc(b1-2)[Fuc(a1-2)Gal(b1-4)[Fuc(a1-3)]GlcNAc(b1-4)]Man(a1-3)[Fuc(a1-2)Gal(b1-4)[Fuc(a1-3)]GlcNAc(b1-2)Man(a1-6)]Man(b1-4)GlcNAc(b1-4)GlcNAc
# Procedure, shortened: as §1
# [8] = biological target: Fuc(a1-2)[Gal(a1-3)]Gal(b1-3)GalNAc
# Procedure, shortened: as §1
# [9] = biological target: Fuc(a1-2)[Gal(a1-3)]Gal(b1-3)GlcNAc
# Procedure, shortened: as §1
# [10] = biological target: Fuc(a1-2)[Gal(a1-3)]Gal(b1-4)Glc
# Procedure, shortened: as §1
# [11] = biological target: Fuc(a1-2)[GalNAc(a1-3)]Gal(b1-4)GlcNAc(b1-6)GalNAc
# Procedure, shortened: as §1
# [12] = biological target: Fuc(a1-2)[GalNAc(a1-3)]Gal(b1-4)[Fuc(a1-3)]GlcNAc(b1-3)GalNAc
# Procedure, shortened: as §1
# [13] = biological target: Fuc(a1-3)[Gal3S(b1-4)]Glc
# Procedure, shortened: as §1
# Gal(a1-3)Gal(b1-4)GlcNAc = biological target: Gal(a1-3)Gal(b1-4)GlcNAc
# Procedure, shortened: as §1
# [14] = biological target: Gal(a1-3)[Gal(a1-4)]Gal(b1-4)GlcNAc
# Procedure, shortened: as §1
# [15] = biological target: Gal(b1-3)GalNAc(a1-3)[Fuc(a1-2)]Gal(b1-4)GlcNAc
# Procedure, shortened: as §1
# [16] = biological target: Gal(b1-3)GlcNAc(a1-6)Gal(b1-4)GlcNAc
# Procedure, shortened: as §1
# [17] = biological target: Gal(b1-3)GlcNAc(b1-3)Gal(b1-4)GlcNAc(b1-6)[Gal(b1-3)GlcNAc(b1-3)]Gal(b1-4)Glc
# Procedure, shortened: as §1
# [18] = biological target: Gal(b1-3)GlcNAc(b1-3)GalNAc
# Procedure, shortened: as §1
# [19] = biological target: Gal(b1-3)GlcNAc(b1-6)[Gal(b1-3)]GalNAc
# Procedure, shortened: as §1
# [20] = biological target: Gal(b1-3)[Fuc(a1-4)]GlcNAc(b1-2)Man
# Procedure, shortened: as §1
# [21] = biological target: Gal(b1-4)GlcNAc(b1-3)Gal(b1-4)Glc
# Procedure, shortened: as §1
# [22] = biological target: Gal(b1-4)GlcNAc(b1-3)Gal(b1-4)GlcNAc(b1-3)Gal(b1-4)GlcNAc(b1-3)Gal(b1-4)GlcNAc(b1-2)Man(a1-3)[Gal(b1-4)GlcNAc(b1-3)Gal(b1-4)GlcNAc(b1-3)Gal(b1-4)GlcNAc(b1-3)Gal(b1-4)GlcNAc(b1-2)Man(a1-6)]Man(b1-4)GlcNAc(b1-4)GlcNAc
# Procedure, shortened: as §1
# [23] = biological target: Gal(b1-4)GlcNAc(b1-3)Gal(b1-4)GlcNAc(b1-3)Gal(b1-4)GlcNAc(b1-3)Gal(b1-4)GlcNAc(b1-3)Gal(b1-4)GlcNAc(b1-2)Man(a1-3)[Gal(b1-4)GlcNAc(b1-3)Gal(b1-4)GlcNAc(b1-3)Gal(b1-4)GlcNAc(b1-3)Gal(b1-4)GlcNAc(b1-3)Gal(b1-4)GlcNAc(b1-2)Man(a1-6)]Man(b1-4)GlcNAc(b1-4)GlcNAc
# Procedure, shortened: as §1
# [24] = biological target: Gal(b1-4)GlcNAc(b1-3)Gal(b1-4)GlcNAc(b1-3)[Gal(b1-4)GlcNAc(b1-3)Gal(b1-4)GlcNAc(b1-6)]GalNAc
# Procedure, shortened: as §1
# GalNAc(b1-3)GlcNAc = biological target: GalNAc(b1-3)GlcNAc
# Procedure, shortened: as §1
# GalNAc(b1-4)GlcNAc = biological target: GalNAc(b1-4)GlcNAc
# Procedure, shortened: as §1
# [25] = biological target: GalNAc(b1-4)GlcNAc(b1-2)Man
# Procedure, shortened: as §1
# [26] = biological target: GlcNAc(a1-4)Gal(b1-4)GlcNAc(b1-3)Gal(b1-4)GlcNAc(b1-3)Gal(b1-4)GlcNAc
# Procedure, shortened: as §1
# [27] = biological target: GlcNAc(a1-6)Gal(b1-4)GlcNAc
# Procedure, shortened: as §1
# [28] = biological target: GlcNAc(b1-3)Gal(b1-4)GlcNAc(b1-2)[GlcNAc(b1-3)Gal(b1-4)GlcNAc(b1-6)]Man(a1-6)[GlcNAc(b1-3)Gal(b1-4)GlcNAc(b1-2)Man(a1-3)]Man(b1-4)GlcNAc(b1-4)GlcNAc
# Procedure, shortened: as §1
# [29] = biological target: GlcNAc(b1-3)Gal(b1-4)GlcNAc(b1-3)Gal(b1-4)GlcNAc(b1-2)Man(a1-3)[GlcNAc(b1-3)Gal(b1-4)GlcNAc(b1-3)Gal(b1-4)GlcNAc(b1-2)Man(a1-6)]Man(b1-4)GlcNAc(b1-4)[Fuc(a1-6)]GlcNAc
# Procedure, shortened: as §1
# [30] = biological target: GlcNAc(b1-4)Gal(b1-4)GlcNAc
# Procedure, shortened: as §1
# GlcNAc(b1-4)GlcNAc = biological target: GlcNAc(b1-4)GlcNAc
# Procedure, shortened: as §1
# [31] = biological target: GlcNAc(b1-4)GlcNAc(b1-4)GlcNAc(b1-4)GlcNAc(b1-4)GlcNAc
# Procedure, shortened: as §1
# [32] = biological target: Neu5Ac(a2-3)Gal(b1-3)GalNAc(b1-4)[Neu5Ac(a2-3)]Gal(b1-4)Glc
# Procedure, shortened: as §1
# [33] = biological target: Neu5Ac(a2-3)Gal(b1-3)[Fuc(a1-4)]GlcNAc(b1-3)Gal(b1-3)[Fuc(a1-4)]GlcNAc
# Procedure, shortened: as §1
# [34] = biological target: Neu5Ac(a2-3)Gal(b1-4)GlcNAc(b1-2)Man(a1-3)[Neu5Ac(a2-3)Gal(b1-4)GlcNAc(b1-2)Man(a1-6)]Man(b1-4)GlcNAc(b1-4)[Fuc(a1-6)]GlcNAc
# Procedure, shortened: as §1
# [35] = biological target: Neu5Ac(a2-3)Gal(b1-4)GlcNAc6S
# Procedure, shortened: as §1
# [36] = biological target: Neu5Ac(a2-3)[GalNAc(b1-4)]Gal(b1-4)GlcNAc
# Procedure, shortened: as §1
# Neu5Ac(a2-6)Gal(b1-4)Glc = biological target: Neu5Ac(a2-6)Gal(b1-4)Glc
# Procedure, shortened: as §1
# [37] = biological target: Neu5Ac(a2-6)Gal(b1-4)GlcNAc
# Procedure, shortened: as §1
# [38] = biological target: Neu5Ac(a2-6)Gal(b1-4)GlcNAc(b1-2)Man(a1-3)[GlcNAc(b1-2)Man(a1-6)]Man(b1-4)GlcNAc(b1-4)GlcNAc
# Procedure, shortened: as §1
# [39] = biological target: Neu5Ac(a2-6)Gal(b1-4)GlcNAc(b1-2)Man(a1-3)[Neu5Ac(a2-6)Gal(b1-4)GlcNAc(b1-2)Man(a1-6)]Man(b1-4)GlcNAc(b1-4)[Fuc(a1-6)]GlcNAc
# Procedure, shortened: as §1
# [40] = biological target: Neu5Ac(a2-6)Gal(b1-4)GlcNAc(b1-2)[Neu5Ac(a2-6)Gal(b1-4)GlcNAc(b1-4)]Man(a1-3)[GlcNAc(b1-4)][Neu5Ac(a2-6)Gal(b1-4)GlcNAc(b1-2)[Neu5Ac(a2-6)Gal(b1-4)GlcNAc(b1-6)]Man(a1-6)]Man(b1-4)GlcNAc(b1-4)GlcNAc
# Procedure, shortened: as §1
# [41] = biological target: Neu5Ac(a2-6)Gal(b1-4)GlcNAc(b1-3)[Neu5Ac(a2-6)Gal(b1-4)GlcNAc(b1-6)]GalNAc
# Procedure, shortened: as §1
# [42] = biological target: Neu5Ac(a2-6)Gal(b1-4)GlcNAc6S
# Procedure, shortened: as §1
# [43] = biological target: Neu5Ac(a2-6)GlcNAc(b1-4)GlcNAc(b1-4)GlcNAc
# Procedure, shortened: as §1
# [44] = biological target: Neu5Ac(a2-8)Neu5Ac(a2-3)Gal(b1-3)GalNAc(b1-4)[Neu5Ac(a2-8)Neu5Ac(a2-3)]Gal(b1-4)Glc
# Procedure, shortened: as §1
# Neu5Gc(a2-6)GalNAc = biological target: Neu5Gc(a2-6)GalNAc
# Procedure, shortened: as §1
binder,measurement,setting,value
AT1G15820(NC) (Arabidopsis thaliana) (protein) MAMAVSGAVLSGLGSSFLTGGKRGATALASGVGDAIAPFSFGSLLGTQLLLMGWVESKRWVDFFNPDSQSVEWATPWSKTAENFANYTGDQGYPGGRFFDPLGLAGKNRDGVYEPDFEKLERLKLAEIKHSRLAMVAMLIFYFEAGQGKTPLGALGL,glycan array binding signal (z-score),Fuc(a1-2)Gal,4.29
same,glycan array binding signal (z-score),[1],3.01
same,glycan array binding signal (z-score),[2],-0.346
same,glycan array binding signal (z-score),[3],-0.5
same,glycan array binding signal (z-score),[4],-0.307
same,glycan array binding signal (z-score),[5],0.457
same,glycan array binding signal (z-score),[6],-0.439
same,glycan array binding signal (z-score),[7],-0.506
same,glycan array binding signal (z-score),[8],0.211
same,glycan array binding signal (z-score),[9],-0.395
same,glycan array binding signal (z-score),[10],-0.243
same,glycan array binding signal (z-score),[11],-0.49
same,glycan array binding signal (z-score),[12],4.75
same,glycan array binding signal (z-score),[13],-0.315
same,glycan array binding signal (z-score),Gal(a1-3)Gal(b1-4)GlcNAc,-0.211
same,glycan array binding signal (z-score),[14],4.55
same,glycan array binding signal (z-score),[15],-0.432
same,glycan array binding signal (z-score),[16],-0.36
same,glycan array binding signal (z-score),[17],5.77
same,glycan array binding signal (z-score),[18],-0.541
same,glycan array binding signal (z-score),[19],-0.208
same,glycan array binding signal (z-score),[20],-0.282
same,glycan array binding signal (z-score),[21],3.65
same,glycan array binding signal (z-score),[22],0.202
same,glycan array binding signal (z-score),[23],0.01
same,glycan array binding signal (z-score),[24],4.39
same,glycan array binding signal (z-score),GalNAc(b1-3)GlcNAc,-0.221
same,glycan array binding signal (z-score),GalNAc(b1-4)GlcNAc,7.2
same,glycan array binding signal (z-score),[25],-0.306
same,glycan array binding signal (z-score),[26],-0.156
same,glycan array binding signal (z-score),[27],-0.626
same,glycan array binding signal (z-score),[28],0.582
same,glycan array binding signal (z-score),[29],2.99
same,glycan array binding signal (z-score),[30],0.405
same,glycan array binding signal (z-score),GlcNAc(b1-4)GlcNAc,-0.216
same,glycan array binding signal (z-score),[31],4.7
same,glycan array binding signal (z-score),[32],-0.581
same,glycan array binding signal (z-score),[33],-0.555
same,glycan array binding signal (z-score),[34],-0.329
same,glycan array binding signal (z-score),[35],-0.18
same,glycan array binding signal (z-score),[36],-0.475
same,glycan array binding signal (z-score),Neu5Ac(a2-6)Gal(b1-4)Glc,-0.637
same,glycan array binding signal (z-score),[37],-0.363
same,glycan array binding signal (z-score),[38],-0.052
same,glycan array binding signal (z-score),[39],0.316
same,glycan array binding signal (z-score),[40],-0.4
same,glycan array binding signal (z-score),[41],-0.424
same,glycan array binding signal (z-score),[42],-0.322
same,glycan array binding signal (z-score),[43],-0.481
same,glycan array binding signal (z-score),[44],5.08
same,glycan array binding signal (z-score),Neu5Gc(a2-6)GalNAc,-0.493
